# Only a selection was taken, and hits are over-represented in it overall.
# RXFP1 antag: RXFP1 (human) relaxin receptor antagonism; activity change, negative = inhibition, % at 57.5 µM; HEK293-RXFP1, relaxin-stimulated cAMP HTRF, 30 min; active compounds read low; 350,000 compounds, 0.59% hits;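 active means activity change of -60% or lower, but not beyond a set lower limit; inconclusive means change between -60% and -40%, or beyond the set limit; inactive means change above -40%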; further: on the % scale 0 is the no-effect control and ±100 the full control effect
# RXFP1 ag: agonists of human relaxin receptor RXFP1; AID 2676; HEK293T-RXFP1 cAMP TR-FRET, 30 min; response scale: percent of porcine relaxin response, buffer zero; Potency, µM (series often up to 57.5 µM), for inactives: at the top dose activation, hits mostly activators; Q9HBX9; 370,000 compounds, 0.3% hits; further: potency means the concentration at half of the fitted maximal effect; on the % scale 0 is the no-effect control and ±100 the full control effect; nearly all actives have a fitted effect of over 60% in size
#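 HEK293 cells stably expressing RXFP1, treated 30 min at 37C with compounds plus PDE4 inhibitor Ro 20174; cAMP measured by HTRF TR-FRET. Normalized to buffer and 29 nM porcine relaxin; EC50 by Hill fit.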
# TCR act: activates T cell receptor signaling; 330,000 tested, under 10 active; Potency, µM (highest dose often 9.22 µM), inactives show at the top dose activation of IL-2 secretion, most hits filed as activators; primary human leukocytes, anti-CD3, IL-2 HTRF, 48 h; further: % of control where 0% means no effect
#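 HTRF read-out of IL-2 secretion: europium cryptate donor excited at 320nm, d2 acceptor emission at 665nm. Cells were primary human leukocytes incubated 48 hr with compounds and a-CD3 beads, supplying TCR signal only.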
# PTHR1 agonist: activates the human parathyroid hormone receptor PTHR1 | Q03431 | HEK293 GP2 PTHR1 cells, GloSensor cAMP luminescence, 1 h | Potency, µM (highest dose often 115 µM), without a hit: at the highest dose activation, hits mostly activators | 410,000 compounds, 0.075% hits; further: potency means the concentration at half of the fitted maximal effect; nearly all actives have a fitted effect of over 55% in size
#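 HEK-293-derived GP2 cells expressing PTHR1 and a GloSensor cAMP reporter, 3,000/well, plated overnight, given luciferin plus IBMX (each 0.5 mM as added) for 1 h at 37 °C, then compound for 1 h at 37 °C. Luminescence was read after 15 min at room temperature.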
# NPSR antagonist: blocks cAMP signaling of the human neuropeptide S receptor. 220,000 compounds, 1% hits. CHO-NPSR cells, cAMP TR-FRET, antagonist mode. Q6W5P4. AID 1461. Potency, µM (doses to about 38.3 µM), inactives show at the top dose activity change, negative = inhibition, actives largely listed as inhibitors; further: potency means the concentration at half of the fitted maximal effect; on the % scale 0 is the no-effect control and ±100 the full control effect; nearly all actives have a fitted effect of over 50% in size
# Target sequence (Q6W5P4 whole entry, looked up): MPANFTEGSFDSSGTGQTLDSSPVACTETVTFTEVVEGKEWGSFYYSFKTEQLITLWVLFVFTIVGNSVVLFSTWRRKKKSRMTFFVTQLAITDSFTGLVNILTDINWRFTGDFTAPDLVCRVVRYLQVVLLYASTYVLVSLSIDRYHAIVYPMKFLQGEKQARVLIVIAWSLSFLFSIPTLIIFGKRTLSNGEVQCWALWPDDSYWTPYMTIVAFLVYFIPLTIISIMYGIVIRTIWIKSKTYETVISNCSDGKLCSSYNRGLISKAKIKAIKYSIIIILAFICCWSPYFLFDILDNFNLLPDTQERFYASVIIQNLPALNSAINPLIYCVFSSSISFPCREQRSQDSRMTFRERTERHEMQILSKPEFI
# TSHR antag: antagonists of human thyroid stimulating hormone receptor; AID 504810; 330,000 compounds, 0.2% hits; activity change, negative = inhibition, % at 11.5 µM; P16473; TSHR-expressing cells, TSH-stimulated cAMP HTRF, 2 h; active compounds read low;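 active means activity change below a set negative limit, meaning inhibition stronger than a set level, cut at about -70% in these data; inconclusive means activity change between two set negative limits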; further: on the % scale 0 is the no-effect control and ±100 the full control effect
#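 Read-out is FRET at 665 nm (cryptate excitation 337 nm) from a cryptate-tagged anti-cAMP antibody, competed by cell cAMP against cAMP-d2. Compounds are tested on freshly harvested TSHR cells challenged with 4nM TSH (EC80) for 2 hours at 37 deg C.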
# * hit, by the source's call; i = inactive; ? = inconclusive; . = not tested or not shown; [ ] = another dose, or the depositor's remark. Unless noted, the call rests on the fitted dose curve; in most records, active means well fitted curve in the direction sought with a large enough effect; inconclusive means small, poorly fitted or top-dose-only effect, or another doubt; inactive means no such curve, though single readings can be large; an effect the other way counts as inactive or inconclusive.
SMILES,RXFP1 antag,RXFP1 ag,TCR act,PTHR1 agonist,NPSR antagonist,TSHR antag
COc1ccc(-c2csc(NC(=S)NC(=O)/C=C/c3ccco3)n2)cc1Br,-14,2%,-3%,i,?,-15
CC(C)(C)C(=O)OCOC(=O)C1N2C(=O)CC2S(=O)(=O)C1(C)C (centres undefined),-13,.,.,.,.,.
CCOc1ccc(C(=O)NCC(c2ccc3c(c2)OCO3)N2CCN(c3ccccc3F)CC2)cc1 (centres undefined),-20,0%,.,-4%,.,.
CCOC(=O)c1cnc2cc3c(cn2c1=O)CCCC3,.,7%,-6%,i,-5%[46.1 µM],-6
CCOC(=O)N=Nc1c2ccccc2c2nc3no[nH]c3nc12,15,0%,4%,-45%,6.3µM*,17
NS(=O)(=O)c1ccc(CCNC(=O)C2CCC(Cn3c(=S)[nH]c4ccccc4c3=O)CC2)cc1 (centres undefined),-69*,5%,-6%,-5%,9%,6
CCN(CC)S(=O)(=O)c1nnc(NC(=O)c2ccc(Br)cc2)s1,-24,-2%,.,-32%,.,.
Cc1cc(C)n(C(=O)CNC(=O)c2ccc(C(C)(C)C)cc2)n1,-116*,-3%,1%,-42%,.,0
Cn1c(/C=C/c2ccccc2)nc2ccccc2c1=O,-15,0%,1%,-11%,.,-23
Cc1sc2nc(SCC(=O)NCc3ccco3)n(C)c(=O)c2c1C,7,4%,1%,i,-12%[46.1 µM],-4
Cc1nnc(NC(=O)c2nc(S(=O)(=O)Cc3ccccc3)ncc2Cl)s1,-6,2%,3%,-23%,.,11
CCc1ccc(NC(=O)CSC2=Nc3ccccc3C3=NC(CC(=O)NC4CCCCC4)C(=O)N23)cc1 (centres undefined),-70*,1%,.,18%,.,.
CC(NC(=O)/C(C#N)=C/c1ccc(Cl)c([N+](=O)[O-])c1)c1ccccc1 (centres undefined),-104*,-1%,-1%[46.1 µM],-41%,?,-4
Cc1cc(C)nc(NS(=O)(=O)c2ccc(NC(=O)CSc3nc(-c4ccccc4)c(C#N)c(=O)[nH]3)cc2)n1,19,18µM*,1%,i,4µM*,12
COc1ccc(Cl)cc1NC(=O)C1CCN(C(=O)C2CC(=O)N(c3ccc(C)cc3)C2)CC1 (centres undefined),6,1%,1%,0%,.,-113*
COc1ccc(-n2c(SCC(=O)Nc3ccc4c(c3)OCO4)nc3c([nH]c4ccccc43)c2=O)cc1,.,5%,.,i,.,.
CN(C)CCCOC1(Cc2ccccc2)CCCCCC1,-7,.,.,.,.,.
CCOC(=O)C1=C(C)n2c(s/c(=C/c3cccc([N+](=O)[O-])c3)c2=O)=NC1c1ccc(O)c(OC)c1 (centres undefined),27,3%,-1%,-19%[57.5 µM],7.9µM*,-10
O=C(O)CCCN1C(=O)/C(=C/c2cn(-c3ccccc3)nc2-c2cccs2)SC1=S,-3,-1%,-3%,-13%,3.2µM*,9
CCC(/C=C1\Sc2ccc(OC)cc2N1CCO)=C\c1sc2ccc(OC)cc2[n+]1CCO,-16,-10%,13µM*,i,10µM*,3
O=C1CN(C(=O)c2ccccc2C(F)(F)F)C(c2ccccc2)c2cc(F)ccc2N1 (centres undefined),-12,-3%,.,i,.,.
COc1ccccc1C(=O)NCc1ccc2c(c1)CCN2C(=O)c1ccncc1,-15,3%,.,i,.,.
O=C(NCC(c1ccco1)N1CCCC1)c1cc(=O)[nH]c2ccccc12 (centres undefined),-2,.,5%,-27%,.,30
Cc1cc(/C=N/NC(N)=S)c(C)n1-c1ccc(Cl)c(Cl)c1,-105*,3%,3%[46.1 µM],-9%,-42%,-16
CCOc1ccc(CCNC(=O)CSc2nc3ccccc3nc2Cc2ccc(C)cc2)cc1OCC,2,14µM*,.,-23%,.,.
Cc1ccc(-c2nn(-c3ccccc3)cc2/C=N/NC(=O)c2ccc(Br)o2)cc1,-9,3%,2%,-17%,7.9µM*,-21

# Screening results deposited in PubChem by National Center for Advancing Translational Sciences (NCATS).
